# N370S GC: qHTS Assay for Inhibitors and Activators of N370S glucocerebrosidase as a Potential Chaperone Treatment of Gaucher Disease; Potency, µM (series often up to 59.4 µM), most hits filed as inhibitors; AID 2101, 2009; N370S GC spleen homogenate, 4MU-glucoside fluorescence; actives 0.092% (n = 330,000); Lysosomal acid glucosylceramidase (Homo sapiens), P04062
# GAA glycogen: qHTS Assay for Inhibitors and Activators of Human alpha-Glucosidase Cleavage of Glycogen; Lysosomal alpha-glucosidase (Homo sapiens), P10253; recombinant GAA, glycogen substrate, Amplex Red glucose oxidase fluorescence; Potency, µM (highest dose often 76.4 µM), hits mostly inhibitors; actives 0.38% (n = 300,000); AID 2100, 2009;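 further: the screen sought inhibitors and activators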
#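 Natural-substrate format: glycogen cleavage by 4 nM human enzyme, glucose read by Amplex Red coupling (Ex 573, Em 610 nm). Normalized to enzyme and no-enzyme controls.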
# aGlu spleen mod: qHTS Assay for Inhibitors and Activators of Human alpha-Glucosidase From Spleen Homogenate. Lysosomal alpha-glucosidase (Homo sapiens), P10253. human spleen homogenate, 4-MU-alpha-glucoside fluorescence. Potency, µM (titrated, usually from 79.9 µM), actives largely listed as inhibitors. actives 0.006% (n = 240,000)
#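 AC50 values come from Hill-equation fits of concentration-response data, normalized to no-enzyme and full-activity controls. Enzyme source: 1 ug human spleen homogenate; 1 mM fluorogenic 4-MU glucoside, pH 5.0 citrate buffer, 37 C, 40 min.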
# aGal spleen mod: qHTS Assay for Inhibitors and Activators of Human alpha-Galactosidase From Spleen Homogenate. human spleen homogenate, 4MU-alpha-Gal fluorescence, 40 min. Potency, µM (highest dose often 80 µM), actives largely listed as inhibitors. actives 0.008% (n = 240,000)
# Target sequence (P06280 32-429 limits assumed): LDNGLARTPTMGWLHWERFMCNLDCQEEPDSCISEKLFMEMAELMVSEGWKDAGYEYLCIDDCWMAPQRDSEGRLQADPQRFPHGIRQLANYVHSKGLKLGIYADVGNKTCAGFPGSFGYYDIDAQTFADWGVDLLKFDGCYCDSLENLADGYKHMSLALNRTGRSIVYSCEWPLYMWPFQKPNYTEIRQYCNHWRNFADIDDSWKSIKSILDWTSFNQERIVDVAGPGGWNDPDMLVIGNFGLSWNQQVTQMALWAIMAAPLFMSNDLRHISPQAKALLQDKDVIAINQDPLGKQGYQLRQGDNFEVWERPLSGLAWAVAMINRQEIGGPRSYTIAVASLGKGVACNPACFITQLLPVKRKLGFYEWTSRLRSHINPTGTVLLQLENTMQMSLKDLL
#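 qHTS titration in buffer at pH 5.0. Alpha-galactosidase activity in spleen homogenate was measured via 4-methylumbelliferone release from 1 mM fluorogenic substrate after 40 min at 37C and a pH 10 stop. AC50 came from Hill fits of control-normalized data.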
# GAA inh: qHTS Assay for Inhibitors of Human alpha-Glucosidase as a Potential Chaperone Treatment of Pompe Disease | purified human GAA, 4-MU-alpha-glucoside fluorescence | Potency, µM (highest dose often 76.9 µM), usual class: inhibitors | actives 0.005% (n = 200,000) | AID 1466, 2008
#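 qHTS format, compound range up to 77 uM. Human lysosomal enzyme at 4 nM, 400 uM 4-MU glucoside substrate, pH 5.0, 20 min room temperature; fluorescence after alkaline stop gives activity normalized to controls.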
# GLA inh pH 4.5: qHTS Assay for Inhibitors of Human alpha-Galactosidase at pH 4.5; purified enzyme, 4-MU-alpha-Gal fluorescence, pH 4.5; 230,000 tested, under 10 active; activity change, negative = inhibition, % at 105 µM
# Hits are given with their value; . = inactive; ? = inconclusive; / = no result shown; ! = repeats disagree; [ ] = remark or other dose. Hits are enriched below; roughly 0.43% of the tested compounds scored in any of these assays. The call rests on the fitted dose curve; in most records, active means well fitted curve in the direction sought with a large enough effect; inconclusive means small, poorly fitted or top-dose-only effect, or another doubt; inactive means no such curve, though single readings can be large; an effect the other way counts as inactive or inconclusive.
SMILES,N370S GC,GAA glycogen,aGlu spleen mod,aGal spleen mod,GAA inh,GLA inh pH 4.5
Oc1ccc(-c2nc3ncccn3c2Nc2ccc3c(c2)OCCO3)cc1,/,25µM,.,.,.,.
CCOc1ccc(Oc2nc(NCC(C)C)nc(N3CCOCC3)n2)nn1,/,.,/,/,/,/
COc1cccc(OCC(O)CN2CCC(CN3C(=O)c4cccc5cccc(c45)C3=O)CC2)c1 (centres undefined),.,.,.,.,.,.
CCc1ccc(NC(=O)CN(c2ccc(OC)cc2)S(=O)(=O)c2c(C)[nH]c(=O)[nH]c2=O)cc1,3.16µM,.,/,/,/,/
Brc1ccc(-c2nc3ncccn3c2NC2CCCCC2)o1,.,25.1µM,.,.,.,.
Nc1ccc(O)c2c(=O)cc(-c3ccccc3Cl)oc12,.,14µM,.,.,.[15.4 µM],.
O=C(O)/C=C/C(=O)Nc1ccc(O)cc1,?,31.6µM,.,.,.,.
O=C1OC2(c3cc(Br)c(O)c(Br)c3Oc3c2cc(Br)c(O)c3Br)c2c(Cl)c(Cl)c(Cl)c(Cl)c21,.,/,.,.,/,/
COc1cc(CNc2ccc(N3CCOCC3)cc2)cc(Br)c1OC,.,44.7µM,.,.,.,.
CCOC(=O)C1CCN(S(=O)(=O)c2ccc3c(c2)NC(=O)C(C)S3)CC1 (centres undefined),.,.,/,/,/,/
O=C(CC(c1ccccc1)c1cc(Br)ccc1O)NCCCN1CCOCC1 (centres undefined),.,.,/,/,/,/
COc1ccc(S(=O)(=O)NNC(=O)c2cc3cc4ccccc4nc3s2)cc1,.,12µM,.,.,?,.
Cc1nnc(N/N=C/c2c(O)n(-c3cccc(C(F)(F)F)c3)c(=O)c3ccccc23)[nH]c1=O,.,25µM,.,.,.,.
COc1ccc(COC(=O)N/N=C2/C[C@@H](O)[C@@H](O)[C@@H]3[C@@H]4C(=O)N(Cc5ccccc5)C(=O)[C@H]4CC[C@H]23)cc1,.[12.8 µM],/,.[17.4 µM],.[17.5 µM],/,/
S=C(Nc1ccccc1)N1CCC(C2CCN(C(=S)Nc3ccccc3)CC2)CC1,.,.,.,.,.,.
C/C(=N\NC(=S)Nc1ccccc1)C1Cc2ccccc2C(=O)O1 (centres undefined),.,15.8µM,.,.,/,.
C/C(CCN1CCCc2nc(C)c(C)cc21)=N\O[C@@H](C)c1cc(-c2c(C)cc(C)cc2C)no1,.[12.8 µM],/,.[17.4 µM],.[17.5 µM],/,/
COc1ccc(Br)cc1Cn1nnc(C(=O)Nc2cccc(SC)c2)c1N,/,.,/,/,/,/
CC(=O)/C(=N\Nc1ccc(C)cc1)N1CCOCC1,.,12µM,.,.,.,.
CC(C)CC(=O)NC(NC(=S)Nc1sc2c(c1C#N)CCCC2)C(Cl)(Cl)Cl (centres undefined),.,28.2µM,.,.,.,.
C=CCc1c(C)nc(-c2ccccc2)nc1N/N=C/c1ccncc1,?,.,/,.,?,.
COc1ccc(-c2nc3ncccn3c2Nc2ccccc2)cc1,.,?,.,.,.,.
CCOc1ccc(/C=C/C(=O)Nc2sc3c(c2C(=O)OC)C(C(=O)OC)CC3)cc1 (centres undefined),/,.,/,/,/,/
CCOC(=O)Cc1csc(NC(=O)NC2(C(F)(F)F)Oc3ccccc3O2)n1,.,18µM,.,.,.,.
O=C(CNC(=S)N(CCCN1CCOCC1)Cc1cccs1)NC1CCCCCCC1,3.98µM,.,.,.,.,.
SMILES,N370S GC,GAA glycogen,aGlu spleen mod,aGal spleen mod,GAA inh,GLA inh pH 4.5
CCOC(=O)C(=O)c1c(-c2ccc(C)cc2)nc2ccccn12,.,.,.,.,.,.
CCN(CC)S(=O)(=O)c1ccc2oc(C(=O)N(C)Cc3ccccc3)c(C)c2c1,/,.,/,/,/,/
COc1ccc2nc(C)cc(SCC(=O)N/N=C/c3ccc(O)c(O)c3)c2c1,.,7.03µM,.,.,.,.
COC(=O)[C@@H](NC(=O)N1CCc2nc(COc3ccccc3)c3c(c2C1)CO[C@@H](C)C3)C(C)C,.[12.8 µM],/,.[17.4 µM],.[17.5 µM],/,.
Cc1ccc([N+](=O)[O-])c(C)c1,.,/,.,.,/,/
CC(=O)c1ccc(C(=O)N(CCCN(C)C)c2nc3c(C)c(C)ccc3s2)cc1,/,.,/,/,/,/
Cn1c(=O)c2[nH]c(Nc3ccccc3)nc2n(C)c1=O,.,7.1µM,.,.,.,.
CCC(C)NC(=O)CN(c1cc(C)cc(C)c1)S(=O)(=O)c1c(C)[nH]c(=O)[nH]c1=O (centres undefined),10µM,.,.,.,/,.
Cc1ccc2nc(-c3ccc(N4C(=O)CC(N5CCN(CCO)CC5)C4=O)cc3)sc2c1 (centres undefined),17.8µM,.,.,.,.,.
Cc1ccc(Nc2c(-c3c[nH]c4ccccc34)nc3ccccn23)cc1,/,4.5µM,/,/,/,/
C=CCC1(C)OC=Cc2nc3cc(Cl)c(Cl)cc3nc21 (centres undefined),.[12.8 µM],/,.[17.4 µM],.[17.5 µM],/,/
CCCCc1nc2c(c3c1C[C@H](C)OC3)CN(S(=O)(=O)c1c(C)noc1C)CC2,.[12.8 µM],/,.[17.4 µM],.[17.5 µM],/,.
CC(=O)OCC1OC(C#CCC2CCCCC2)C=CC1OC(C)=O (centres undefined),.[12.8 µM],/,.[17.4 µM],.[17.5 µM],/,/
O=C(N/N=C/c1ccc(O)c(O)c1)N/N=C/c1ccc(O)c(O)c1,.,1.4µM,/,/,/,/
COc1cc(C(CCN2CCOCC2)c2c(OC)cc(OC)c3c2OC(=O)CC3c2ccc(N(C)C)cc2)cc(OC)c1OC (centres undefined),?,.,.,.,/,.
CCNC(=S)Nc1ccc(N2CCCCC2)cc1,.,?,.,.,.,.
COc1ccccc1CNc1nc(-c2ccc3c(c2)OCO3)nc2ccccc12,16µM,/,.,.,/,/
O=C(O)c1cc(-c2ccc(/C=N/Nc3ccc(Cl)cc3)o2)ccc1Cl,.,28µM,.,.,.,.
Cc1ccc(C(=O)C(NC(=O)c2ccco2)Nc2sc3c(c2C(N)=O)CCCC3)cc1 (centres undefined),.,25µM,.,.,.,.
Cc1cc(OCCn2cc(/C(N)=N/O)c3ccccc32)ccc1Cl,?,18µM,.,.,.,.
CC(=O)Oc1ccc2c(=O)c(Oc3ccccc3)c(C)oc2c1OC(C)=O,.,3.5µM,.,.,.,.
Oc1cc2c(cc1O)[C@@H](c1ccccc1)CNCC2,.,1.78µM,.,.,.[15.4 µM],.

# Source: PubChem BioAssay (National Center for Advancing Translational Sciences (NCATS))
